The source of these data is ChEMBL document CHEMBL3988442, “University of Dundee, Small-Polar-MMV Screening Library” (2021).

Structures are written as SMILES.

For assay [1], the target named is T1, Aspartate--tRNA(Asp/Asn) ligase (Mycobacterium tuberculosis (strain ATCC 25618 / H37Rv)) (UniProt P9WFW3). Also: in the data most compounds retested in dose-response had high values.
T1 sequence (whole entry): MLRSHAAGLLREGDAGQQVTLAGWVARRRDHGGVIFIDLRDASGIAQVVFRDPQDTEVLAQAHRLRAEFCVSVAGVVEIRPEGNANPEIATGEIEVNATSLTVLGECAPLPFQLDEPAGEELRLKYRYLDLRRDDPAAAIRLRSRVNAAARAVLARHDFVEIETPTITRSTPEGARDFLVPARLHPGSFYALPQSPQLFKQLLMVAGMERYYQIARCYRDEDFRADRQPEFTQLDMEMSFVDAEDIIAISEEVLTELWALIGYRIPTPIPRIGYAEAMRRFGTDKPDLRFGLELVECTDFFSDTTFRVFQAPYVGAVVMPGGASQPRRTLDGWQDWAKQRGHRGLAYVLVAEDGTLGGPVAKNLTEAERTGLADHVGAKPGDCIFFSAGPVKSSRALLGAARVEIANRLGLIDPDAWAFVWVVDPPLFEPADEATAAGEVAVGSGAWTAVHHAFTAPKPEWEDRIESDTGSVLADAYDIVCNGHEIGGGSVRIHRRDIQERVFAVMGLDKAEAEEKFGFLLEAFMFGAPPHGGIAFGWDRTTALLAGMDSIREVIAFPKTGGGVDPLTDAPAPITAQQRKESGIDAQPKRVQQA
Kind of assay: Assay for Asp RNA synthetase-1 from Mycobacterium tuberculosis. The assay is classed as functional. The following applies: 30 µM. Also noted: scale not given: direction of the effect not stated beside the values.

Assay [2] concerns the target Shiga toxin 2 (Escherichia coli O157:H7) (UniProt P09385+P09386). The assay is described as follows: E. coli 0.157:H7 Shiga Toxin SOP - stx2 screening assay. The assay is classed as functional. Details: scale not given: direction of the effect not stated beside the values. The note with it: 30 µM.

Take `Cc1cccc(N2Cc3nc(=O)[nH]n3C2=O)c1`: the Percent Effect in assay [1] was -3.43%; in assay [2], -54.1%.

Turning to `COCCN1C[C@H]2[C@@H](C1)N(C(=O)c1cccs1)CC[C@H]2OC`, the Percent Effect in assay [1] was found to be 0.503%; in assay [2], 3.28%.

In the case of `O=C(c1ccccn1)N1CCCC(c2nccn2Cc2ccncc2)C1` (centres undefined), the Percent Effect amounted to 6.99% in assay [1] and 4.41% in assay [2].

With `Cc1noc(Cl)c1CC(=O)N1CCCC(n2cccn2)C1` (centres undefined), the Percent Effect was 2.08% in assay [1] and 32.6% in assay [2].

As to `O=C(NCCN1CCCCC1)c1nc(-c2ccc3cc[nH]c3c2)no1`, the values for the Percent Effect in assay [1] and in assay [2] were 6.42% and -77.4%, respectively.

In the case of `Cc1ccc(C(CNCc2cnn(C(C)C)c2)N2CCOCC2)s1` (centres undefined), the Percent Effect is -4.07% in assay [1] and -11% in assay [2].

Turning to `Cn1nnc2c1CCN(Cc1ccccc1)C2COCC1CC1` (centres undefined), the Percent Effect was 2.13% in assay [1] and -19.5% in assay [2].

As to `CC(CNC(=O)c1ccc(Cl)cc1I)N1CCCC1` (centres undefined), the Percent Effect is -0.881% in assay [1] and -18.5% in assay [2].

With `CN(CCc1ccccc1)C1CCCN(Cc2nccn2C)C1` (centres undefined), the Percent Effect in assay [1] is 0.357%; in assay [2], -0.197%.

Take `O=C(Cc1c[nH]c2ccccc12)N1CCN(C(=O)c2ccoc2)CC1`: the Percent Effect in assay [1] was 7.22%; in assay [2], -16.5%.

As for `CS(=O)(=O)N[C@@H]1CCO[C@]2(CCN(C(=O)C3=CCCC3)C2)C1`, the Percent Effect in assay [1] is 3.41%; in assay [2] it was -0.907%.

For `Cc1nc(N2CCN(C)CC2)ncc1C(=O)N1CCC(O)(CO)CC1`, the Percent Effect worked out at 3.4% in assay [1] and 5.75% in assay [2].

Consider `COc1ccc(C(C)NC(=O)NCCCn2cncn2)cc1F` (centres undefined), for which the Percent Effect was 7.3% in assay [1] and -14.5% in assay [2].

With `O=C(O)CCc1cc2n(n1)CCCN(C(=O)c1ccc3cc[nH]c3c1)C2`, the Percent Effect in assay [1] is -1.19%; in assay [2] it was -1.98%.

Turning to `CC(=O)c1sc(Nc2ccc(Cl)cn2)nc1C`, the Percent Effect in assay [1] was 6.71%; in assay [2] it was -4.07%.

For the molecule `Cc1ccc(CNC(=O)CN2C=Nc3ccccc3S2(=O)=O)s1`, the figures for the Percent Effect in assay [1] and in assay [2] were -0.759% and 9.11%, respectively.

Consider `O=C(c1cc(F)ccc1F)C1CCN(C(=O)c2ccccn2)CC1`, for which the Percent Effect in assay [1] was -3.52%; in assay [2], 18.1%.
